# Source: publication PMC8384837, “Expanding the binding specificity for RNA recognition by a PUF domain”
# Residue numbers refer to the chain shown, from its start.
# How the values were obtained:
# Experiment in all cases: yeast three-hybrid, YBZ-1, SC-Leu-His + 0.5 mM 3-AT, 4 days
# Settings in all cases: tags: N-Gal4 AD-HA kept; label: inside an RPR1-promoter hybrid RNA with tandem MS2 sites; ssRNA
# [1] = target: PUM1 PUF domain R3-DRQ (Homo sapiens, UniProt Q14671 828-1176, C935D)
# Procedure, shortened: (§1)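 Each repeat of the Pumilio-1 PUF domain was randomized at its three base-contacting residues, and these libraries were co-expressed from a centromeric plasmid with matching RNA elements in strain YBZ-1. After four days on SC-Leu (input) or SC-Leu-His + 0.5 mM 3-AT (selection), the repeat regions were PCR-amplified and Illumina-sequenced. The interaction score compares variant frequency between input and selection as a log change, computed in log2 with a pseudocount of 1 for absent variants.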
# [2] = target: PUM1 PUF domain R4-SRY (Homo sapiens, UniProt Q14671 828-1176, N971S;H972R;Q975Y)
# Procedure, shortened: as §1
# [3] = target: PUM1 PUF domain R8-PWR (Homo sapiens, UniProt Q14671 828-1176, N1122P;Y1123W;Q1126R)
# Procedure, shortened: as §1
# [4] = target: PUM1 PUF domain R5-RMP (Homo sapiens, UniProt Q14671 828-1176, C1007R;R1008M;Q1011P)
# Procedure, shortened: as §1
# [5] = target: PUM1 PUF domain R8-AYK (Homo sapiens, UniProt Q14671 828-1176, N1122A;Q1126K)
# Procedure, shortened: as §1
# [6] = target: T1, PUM1 PUF domain R6-SWA (Homo sapiens, UniProt Q14671 828-1176, N1043S;Y1044W;Q1047A)
# T1 sequence: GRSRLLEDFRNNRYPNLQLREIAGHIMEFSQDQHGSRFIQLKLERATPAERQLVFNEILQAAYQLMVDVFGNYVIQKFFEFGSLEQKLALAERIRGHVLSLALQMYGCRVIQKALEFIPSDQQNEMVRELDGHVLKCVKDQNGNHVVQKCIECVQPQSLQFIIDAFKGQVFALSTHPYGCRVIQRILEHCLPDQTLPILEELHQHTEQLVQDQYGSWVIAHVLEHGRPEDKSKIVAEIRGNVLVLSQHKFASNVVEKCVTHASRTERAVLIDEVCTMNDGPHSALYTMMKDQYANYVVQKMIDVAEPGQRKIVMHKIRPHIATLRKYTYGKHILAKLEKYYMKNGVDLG
# Procedure, shortened: as §1
# [7] = target: PUM1 PUF domain R2-NRG (Homo sapiens, UniProt Q14671 828-1176, Y900R;Q903G)
# Procedure, shortened: as §1
# [8] = target: PUM1 PUF domain R8-RFL (Homo sapiens, UniProt Q14671 828-1176, N1122R;Y1123F;Q1126L)
# Procedure, shortened: as §1
# [9] = target: T2, PUM1 PUF domain R6-YWV (Homo sapiens, UniProt Q14671 828-1176, N1043Y;Y1044W;Q1047V)
# T2 sequence: T1 sequence with S216Y, A220V
# Procedure, shortened: as §1
# [10] = target: PUM1 PUF domain R2-GWG (Homo sapiens, UniProt Q14671 828-1176, N899G;Y900W;Q903G)
# Procedure, shortened: as §1
# [11] = target: PUM1 PUF domain R4-SHP (Homo sapiens, UniProt Q14671 828-1176, N971S;Q975P)
# Procedure, shortened: as §1
# [12] = target: PUM1 PUF domain R7-RIL (Homo sapiens, UniProt Q14671 828-1176, S1079R;N1080I;E1083L)
# Procedure, shortened: as §1
sequence,measurement,setting,value
GGCUAGAACUAGUGGAUCCCCCGGCGCCCGGCGGCUCGAGCCCGGGUAAGUGUAAAUAGUCUGCAUGCCGCCGGGCGCCAUGCCUGCAGGUCGACUCUAGAAAACAUG,binding signal,[1],4.43 log2 enrichment (interaction score)
same,binding signal,[2],5.27 log2 enrichment (interaction score)
same,binding signal,[3],4.27 log2 enrichment (interaction score)
same,binding signal,[4],0.45 log2 enrichment (interaction score)
same,binding signal,[5],2.5 log2 enrichment (interaction score)
same,binding signal,[6],1.55 log2 enrichment (interaction score)
same,binding signal,[7],2.44 log2 enrichment (interaction score)
same,binding signal,[8],4.7 log2 enrichment (interaction score)
GGCUAGAACUAGUGGAUCCCCCGGCGCCCGGCGGCUCGAGCCCGGGUAAGUGAAAAUAGUCUGCAUGCCGCCGGGCGCCAUGCCUGCAGGUCGACUCUAGAAAACAUG,binding signal,[9],4.97 log2 enrichment (interaction score)
same,binding signal,[6],3.21 log2 enrichment (interaction score)
GGCUAGAACUAGUGGAUCCCCCGGCGCCCGGCGGCUCGAGCCCGGGUAAGUGUAAAGAGUCUGCAUGCCGCCGGGCGCCAUGCCUGCAGGUCGACUCUAGAAAACAUG,binding signal,[10],2.13 log2 enrichment (interaction score)
GGCUAGAACUAGUGGAUCCCCCGGCGCCCGGCGGCUCGAGCCCGGGUAAGUGUAUAUAGUCUGCAUGCCGCCGGGCGCCAUGCCUGCAGGUCGACUCUAGAAAACAUG,binding signal,[2],0.46 log2 enrichment (interaction score)
same,binding signal,[11],5.36 log2 enrichment (interaction score)
GGCUAGAACUAGUGGAUCCCCCGGCGCCCGGCGGCUCGAGCCCGGGUAAGUGUACAUAGUCUGCAUGCCGCCGGGCGCCAUGCCUGCAGGUCGACUCUAGAAAACAUG,binding signal,[11],5.25 log2 enrichment (interaction score)
GGCUAGAACUAGUGGAUCCCCCGGCGCCCGGCGGCUCGAGCCCGGGUAAGUGUAAAAAGUCUGCAUGCCGCCGGGCGCCAUGCCUGCAGGUCGACUCUAGAAAACAUG,binding signal,[10],3.32 log2 enrichment (interaction score)
same,binding signal,[7],2.91 log2 enrichment (interaction score)
GGCUAGAACUAGUGGAUCCCCCGGCGCCCGGCGGCUCGAGCCCGGGUAAGUUUAAAUAGUCUGCAUGCCGCCGGGCGCCAUGCCUGCAGGUCGACUCUAGAAAACAUG,binding signal,[12],2.38 log2 enrichment (interaction score)
GGCUAGAACUAGUGGAUCCCCCGGCGCCCGGCGGCUCGAGCCCGGGUAAGUGUCAAUAGUCUGCAUGCCGCCGGGCGCCAUGCCUGCAGGUCGACUCUAGAAAACAUG,binding signal,[4],4.09 log2 enrichment (interaction score)
